According to PubChem BioAssay AID504339 (National Center for Advancing Translational Sciences (NCATS), 2011):
In all, about 390,000 compounds went through this assay and about 17,000 (4.4%) were called active. About 8% were inconclusive and are not listed. The call rests on the fitted dose curve; in most records, active means well fitted inhibition curve with a large enough effect; inconclusive means small, poorly fitted or top-dose-only effect; inactive means no such curve, though single readings can be large or run the other way. Many of the other results were omitted from the sample, so actives are more common in it than they were.

These molecules were tested against Lysine-specific demethylase 4A (Homo sapiens) (UniProt O75164) (assay: qHTS Assay for Inhibitors of JMJD2A-Tudor Domain). Details: AlphaScreen JMJD2A-Tudor / H3K4me3 peptide binding; series mostly up to 114 µM; activity change, negative = inhibition: at the top concentration.
Further: nearly all actives have a fitted effect of over 50% in size.
On the % scale 0 is the no-effect control and ±100 the full control effect; potency means the concentration at half of the fitted maximal effect.

Lysine-specific demethylase 4A (Homo sapiens), sequence (O75164 whole entry, looked up, the tested form may be a part): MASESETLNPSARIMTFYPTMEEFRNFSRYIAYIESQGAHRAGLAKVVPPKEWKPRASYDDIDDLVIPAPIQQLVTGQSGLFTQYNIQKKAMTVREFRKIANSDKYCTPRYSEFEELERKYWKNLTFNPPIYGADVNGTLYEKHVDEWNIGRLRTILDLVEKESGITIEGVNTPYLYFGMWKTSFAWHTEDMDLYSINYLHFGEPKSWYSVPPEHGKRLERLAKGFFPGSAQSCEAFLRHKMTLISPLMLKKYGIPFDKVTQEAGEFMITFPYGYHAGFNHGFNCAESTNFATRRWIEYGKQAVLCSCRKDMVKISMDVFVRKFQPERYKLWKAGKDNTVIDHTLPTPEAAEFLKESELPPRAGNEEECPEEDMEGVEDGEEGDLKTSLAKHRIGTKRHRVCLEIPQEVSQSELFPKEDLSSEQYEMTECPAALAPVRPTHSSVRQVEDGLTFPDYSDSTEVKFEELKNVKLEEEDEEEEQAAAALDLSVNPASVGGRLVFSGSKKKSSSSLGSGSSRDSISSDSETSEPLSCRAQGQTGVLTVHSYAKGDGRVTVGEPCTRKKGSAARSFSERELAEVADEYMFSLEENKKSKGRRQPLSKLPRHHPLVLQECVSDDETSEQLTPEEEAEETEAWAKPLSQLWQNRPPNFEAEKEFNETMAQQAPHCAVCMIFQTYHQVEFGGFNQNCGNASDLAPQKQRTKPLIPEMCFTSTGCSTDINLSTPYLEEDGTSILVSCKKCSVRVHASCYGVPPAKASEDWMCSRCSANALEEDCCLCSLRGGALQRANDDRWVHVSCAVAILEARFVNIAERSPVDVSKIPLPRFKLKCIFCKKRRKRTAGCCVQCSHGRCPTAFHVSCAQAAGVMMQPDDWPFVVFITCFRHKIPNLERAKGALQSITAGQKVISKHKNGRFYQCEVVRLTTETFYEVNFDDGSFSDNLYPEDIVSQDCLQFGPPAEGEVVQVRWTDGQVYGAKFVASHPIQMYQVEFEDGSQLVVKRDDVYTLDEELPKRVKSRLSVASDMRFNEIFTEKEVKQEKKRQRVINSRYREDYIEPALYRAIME

Activity change, negative = inhibition, inactive:
CCC(=O)N1CCc2cc(S(=O)(=O)NC(CC(C)C)C(=O)NCCc3cccc(C)c3)ccc21 (centres undefined) -1.67%, COc1ccc(S(=O)(=O)NCC(=O)NC2CC2)cc1OC -9.62%, Cc1ccccc1C(=O)N1CCN(c2ccc(NC(=O)c3cccs3)cc2)CC1 -29.7%, Cc1cc(NC(=O)CCC(=O)N(CC(=O)NCC2CCCO2)c2ccccc2)no1 (centres undefined) -10.2%, O=C(Cc1ccccc1)N/N=C/c1ccc(Cl)cc1Cl -6.47%, CCN(CC)c1nn2c(=O)c(C(=O)NCCc3ccccc3)cnc2s1 -12%, COc1ccc(Cc2nc3ccc(C(=O)NCc4ccc(OC)cc4OC)cc3o2)cc1 -23.6%, CN(Cc1ccccc1)C(=O)c1cc2c(=O)n(C)c3ccccc3c2s1 -1.67%, CCOC(=O)N1CCc2c(sc3c2c(=O)n(-c2ccc(CC)cc2)c(=O)n3C)C1 -3.31%, COc1ccc(C(=O)N/N=C(\C)CC(=O)Nc2ccc(Cl)cn2)cc1 -13.5%, CC(C)C[C@H](NC(=O)N1CC(=O)Nc2ccccc21)C(=O)N[C@H](Cc1ccccc1)C(=O)O -19%, O=C(O)CCC(=O)N(Cc1ccccc1)Cc1ccccc1 -17.7%, COc1cc(Cl)c(C)cc1NC(=O)CCc1nc2cccnc2n1Cc1cccs1 -17.5%, CCOc1ccc(NC(=O)CCC(=O)N2CC(C)Oc3ccc(C)cc32)cc1 (centres undefined) -2.32%, CCOC(=O)C1CCCN(C(=O)Cn2ncc3c(C)n(Cc4ccc(F)cc4)c(C)c3c2=O)C1 (centres undefined) -21.8%, O=C(NCCc1ccccc1)c1ccc2c(c1)N(Cc1ccccc1)C(=O)c1ccccc1S2(=O)=O -19.2%, CCOc1cc2[nH]c(=O)n(Cc3ccc(C(=O)NCCCN4CCCC4=O)cc3)c(=O)c2cc1OCC -12.8%, CCc1ccc(C2CC(=O)c3c([nH]c(C(=O)OCc4ccc(C)cc4)c3C)C2)cc1 (centres undefined) -5.14%, CCOC(=O)c1ccc(-c2ccc(/C=C(\C#N)C(=O)Nc3ccc(C)cc3)o2)cc1 -26.2%, O=C(Nc1cc(C(F)(F)F)ccc1Cl)c1cc2nc(-c3ccc4c(c3)OCO4)cc(C(F)(F)F)n2n1 0%, CCc1ccc(-c2cc(C(=O)NN3CCN(C)CC3)c3ccccc3n2)cc1 -24.1%, O=C(Nc1ccc2nc(SCC(=O)N3CCCc4ccccc43)sc2c1)c1ccc(Cl)cc1 -9.27%, O=C(CNS(=O)(=O)c1cccs1)N1CCN(c2ccccc2Cl)CC1 -18.4%, CCc1nnc(SCc2c(F)cccc2Cl)c2cc3sccc3n12 -16.5%, CCOC(=O)C1CCCN(C(=O)Cn2ncc3c(=O)oc4ccc(C)cc4c32)C1 (centres undefined) -15.3%, O=S(=O)(c1ccc(Br)cc1)c1nnn2c1nc(NC1CCCCCC1)c1sccc12 -9.52%, O=C(CN1C(=O)COc2ccc(S(=O)(=O)N3CCCCCC3)cc21)N1CCN(c2cccc(C(F)(F)F)c2)CC1 -23.2%, CC1CCC2(CC1)N=C(c1ccccc1)C(=O)N2CC(=O)Nc1ccc(F)c(Cl)c1 (centres undefined) -12.8%, CC(C)(C)NC(=O)CSc1nc(-c2ccc(F)cc2)cc(C(F)(F)F)n1 11.3%, O=C(NNC(=O)c1ccc(-c2ccccc2)cc1)Nc1ccccc1 -2.1%, Cc1ccc(NC(=O)c2ccc(CN3CC(=O)N4CCCCC4C3=O)cc2)c(Cl)c1 (centres undefined) -13.5%, CCOc1ccc(-n2c(SCC(=O)NCc3ccccc3)nc3n[nH]c(C)c3c2=N)cc1 -6.09%, O=C(CCCCCn1c(=O)[nH]c2ccccc2c1=O)NCCc1c[nH]c2ccccc12 -25.3%, COc1ccc(CNC(=O)c2cc3c(s2)-c2ccccc2OC3)cc1 -8.73%, Cc1ccc(-n2c(=O)c3cccnc3n2CC(=O)NCc2ccc(F)cc2)cc1C 3.75%, CC(=O)N1CCCc2cc(S(=O)(=O)N3CCC(C(=O)NCc4ccc(C)cc4)CC3)ccc21 -11.6%, Cc1ccc(C(=O)Nc2ccc(OCc3cc(=O)n4c(C)csc4n3)cc2)cc1 -22.5%, CCOc1cccc(CNC(=O)c2ccc(N3CCCC3)c(NC(=O)Nc3ccccc3CC)c2)c1 -9.27%, COc1ccccc1/C=C/c1nc(C#N)c(NC(C)c2ccccc2)o1 (centres undefined) -14.2%, COc1cc2nc(NCC(C)c3ccccc3)n3nc(-c4ccccc4)nc3c2cc1OC (centres undefined) -26.5%, Clc1ccccc1CSc1nncn2c1cc1occc12 -27.5%, Nc1cc(N)nc(SCc2ccc(Cl)cc2)n1 -23.1%, COc1ccc(-n2c(C)nc3c(cnn3-c3ccc(F)cc3)c2=O)cc1 -6%, COc1cc(NC(=O)CSc2nc3nc(C)c(Cc4ccc(C)cc4)c(C)n3n2)cc(OC)c1OC -27.7%, O=C(O)c1c(CNCc2cccc(F)c2)c2ccccc2n1Cc1ccccc1 -20.5%, O=C(Nc1nnc(C2CC(=O)N(c3ccc(Cl)cc3)C2)s1)c1ccco1 (centres undefined) -10.6%, Cc1cccc(CSc2nc3ccncc3n2CC(=O)N(C)C2CCCCC2)c1 -8.05%, CCOc1ccc(CNC(=O)C2CCCN(S(=O)(=O)N(CC)c3ccc(OCC)cc3)C2)cc1 (centres undefined) -11%, Cc1sc2nc(CSCC(=O)NC3CCCCC3)[nH]c(=O)c2c1C -13.1%, CCOC(=O)c1sc2nc(CSCC(=O)OCc3ccc(C(=O)OC)o3)[nH]c(=O)c2c1C -18.7%, Cn1c(=O)sc2cc(NS(=O)(=O)c3ccc(C(C)(C)C)cc3)ccc21 -10.9%, CCOC(=O)c1ccc(NC(=O)c2c(NCc3cccc(OC)c3)sc3c2CCC3)cc1 -12.2%

Potency, active:
COC(=O)C1=C(C)N(C(C)c2ccccc2)C(=O)/C1=C\c1ccco1 (centres undefined) 25.1 µM, O=C(Cn1cnc2c(OCc3ccccc3)ncnc21)NCc1nc2ccccc2[nH]1 56.2 µM, Cc1cccc(-n2cnc(C(=O)NNC(=S)Nc3ccccc3)c2)n1 35.5 µM, S=c1[nH]nc(-c2ccccc2)n1/N=C/c1c[nH]c2ccccc12 89.1 µM, COc1ccc(/C(O)=C2\C(=O)C(=O)N(Cc3ccco3)C2c2ccc(OC)cc2OC)cc1 (centres undefined) 20 µM, COc1cc(O)c2c(=O)c3c(O)c(O)ccc3oc2c1OC 89.1 µM, COc1ccc(N(Cc2ccc(N(C)C)cc2)C(=O)c2ccc(S(C)(=O)=O)cc2)cc1 63.1 µM, COc1ccccc1-n1c(-c2cc(-c3ccco3)[nH]n2)n[nH]c1=S 15.8 µM, CC(=O)c1c(C)n(-c2ccc(N(C)C)cc2)c2ccc(OCC(N)=O)cc12 79.4 µM, CCc1ccccc1N(CC(=O)NCC1CCCO1)C(=O)CCC(=O)Nc1nccs1 (centres undefined) 25.1 µM, CCn1c(C)c(C)c2cc(C(=O)NCCc3cc(OC)ccc3OC)ccc21 35.5 µM, CC(C)OC(=O)c1ccc(NCc2cc(O)ccc2O)cc1Cl 10 µM
